# p53 reactivation: restores transcriptional activity of mutant p53 | H1299 p53-A138V BP100-luciferase reporter, luminescence, 24 h | Potency, µM (titrated, usually from 92.2 µM), actives largely listed as activators | hit rate 0.063% among 320,000; also: nearly all actives have a fitted effect of over 45% in size
#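 p53-null H1299 cells stably carrying temperature-sensitive p53-A138V and a BP100-luciferase reporter were pinned with compounds (4-point, 1:5 series) and held 24 hrs at 37 deg C. Luminescence was read 10 min after detection reagent.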
# LDHA block: LDHA (human) enzyme inhibition; P00338; purified LDHA, NADH/diaphorase-resazurin fluorescence; active compounds read low; activity change, % (values are at about 110 or 230 µM); hit rate 0.15% among 480,000; AID 1347041; in the data active = activity change below about -30%; inconclusive = mostly about -25% to -30%
#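 Remaining NADH was detected by diaphorase (0.133 mg/mL) converting 37 µM resazurin to fluorescent resorufin, read at 0 and 20 minutes. The preceding 5-minute room-temperature reaction used 2 nM LDHA, 0.2 mM sodium pyruvate and 0.06 mM NADH at pH 7.4.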
# BRCA1 expr up: BRCA1 expression activation; MCF7-BRCA1-FFLuc reporter, luminescence, 48 h; response scale: scaled: vehicle 0%, 10 µM genistein 100%; Potency, µM (highest dose often 46.1 µM), usual class: activators; hit rate 1.1% among 380,000; AID 624202; also: nearly all actives have a fitted effect of over 80% in size
#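 Cells: MCF7-BRCA1-FFLuc, 2000/well. Exposure: 48 h, 37 °C, 5% CO2. Read: luminescence, 15 min post-substrate. Controls: genistein 10 microM (maximal activation), DMSO (neutral).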
# RGS4 inhibitor: blocks human RGS4-accelerated GTP hydrolysis; hit rate 0.039% among 390,000; AID 504845; Transcreener GDP fluorescence polarization, RGS4-accelerated GTP hydrolysis; Potency, µM (titrated, usually from 114 µM), actives largely listed as inhibitors; P49798; also: nearly all actives have a fitted effect of over 75% in size
# Target sequence (P49798 whole entry, looked up): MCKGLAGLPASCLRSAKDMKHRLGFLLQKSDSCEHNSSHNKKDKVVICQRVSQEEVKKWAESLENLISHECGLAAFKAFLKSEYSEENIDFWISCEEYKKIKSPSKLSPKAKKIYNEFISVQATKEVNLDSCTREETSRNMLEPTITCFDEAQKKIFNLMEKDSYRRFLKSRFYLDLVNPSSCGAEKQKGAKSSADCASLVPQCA
#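 MLSMR compounds (23 nl, pin-transferred) preincubated 10 min at room temperature with a 500nM (2x) first reagent, then RGS4 at 900nM (2x) plus Transcreener GDP mix added; fluorescence polarization (620/688 nm) read before and after 90 min at 30 °C.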
# PTHR1 ag: agonists of human PTHR1 parathyroid hormone receptor; Q03431; HEK293 GP2 PTHR1 cells, GloSensor cAMP luminescence, 1 h; Potency, µM (series often up to 115 µM), hits mostly activators; AID 743266; hit rate 0.075% among 410,000; also: nearly all actives have a fitted effect of over 55% in size
#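 HEK-293-derived GP2 cells expressing PTHR1 and a GloSensor cAMP reporter, 3,000/well, plated overnight, given luciferin plus IBMX (each 0.5 mM as added) for 1 h at 37 °C, then compound for 1 h at 37 °C. Luminescence was read after 15 min at room temperature.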
# Hits are given with their value; – = inactive; ? = inconclusive; · = not tested or not shown; [ ] = dose if it differs, or a comment. Sampled rows, rich in hits. Any-hit rate of the full collection: about 1.1%. Unless noted, calls follow the shape of the dose curve; as a rule, active = well fitted curve in the direction sought with a large enough effect; inconclusive = small, poorly fitted or top-dose-only effect, or another doubt; inactive = no such curve, though single readings can be large; an effect the other way counts as inactive or inconclusive.
SMILES,p53 reactivation,LDHA block,BRCA1 expr up,RGS4 inhibitor,PTHR1 ag
O=C(Nc1ccc(-c2ccccc2)cc1)c1ccc(F)cc1F,·,–,·,·,·
Cc1nn(-c2ccc(N3CCCCC3)nn2)c(C)c1CCC(=O)Nc1ccc(F)c(F)c1,?,–,2.2µM,–,–
Cc1ccc(OCc2ccc(C(=O)Nc3ccc(S(N)(=O)=O)cc3)o2)cc1,–,–,10µM,–,–
CCc1ccc(NC(=O)c2ccc3nc(N)sc3c2)cc1,–,–,11.2µM,–,–
Cc1cc(C(=O)NCc2cccs2)no1,–,–,–,–,–
Cc1csc(Nc2nc(N)c(C(=O)Nc3ccccc3)o2)n1,–,–,7.9µM,–,–
COc1ccc(NC(=O)Nc2ccc(Br)c(C)c2)cc1,–,–,11µM,–,–
Cc1cc(C(=O)NCc2csc(-c3ccccc3)n2)no1,–,–,10µM,–,–
CCOc1ccc(N(CC(=O)NCc2ccccc2C)S(C)(=O)=O)cc1,–,–,11µM,–,–
COc1ccccc1NC(=O)Nc1ccc(C(N)=O)cc1,–,–,–,–,–
COc1cccc(/C(C)=N/NC(=O)c2ccc(N(C)C)cc2)c1,?,–,4.47µM,–,–
COc1ccc(-c2nc(C)c(C(=O)NCc3ccccc3OC)s2)cc1,·,–,·,·,·
Cn1c(COc2ccccc2)nc2ccccc21,?,–,10µM,–,–
O=C1c2ccccc2C(=O)C1c1ccccn1,–,–,2.5µM,–[11.4 µM],–
COc1ccc(NC(=O)Nc2nnc(C(C)C)s2)cc1,?,–,10µM,–,–
Nc1ccn(C2OC(COP(=O)(O)O)C(O)C2O)c(=O)n1 (configuration not stated),·,–,–,–,–
COc1ccc(C(=O)CC(=O)c2ccccc2)cc1,·,–,7.9µM,–,–
CCCCOC(=O)C[N+](C)(C)C/C=C(/C)Cl,·,–,·,·,·
CN(C)S(=O)(=O)c1ccc(C(=O)Nc2ccccn2)cc1,?,–,14µM,–,–
Cc1[nH]c2ccc(C(=O)OCCN(C)C)cc2c1C,?,–,–,–,–
COc1ccc(C(=O)CC(=O)c2ccc(OC)cc2)cc1,·,–,–,–,–
Cc1ccc(S(=O)(=O)N2CCN(CCNC(=O)c3ccc(C(F)(F)F)cc3)CC2)cc1,·,–,·,·,·
COc1ccc(CCNc2nc(-c3cc(OC)c(OC)c(OC)c3)cs2)cc1OC,·,–,·,·,·
CCc1nnc(NC(=O)C2COc3ccccc3O2)s1 (configuration not stated),?,–,11µM,–,–
O=c1oc2ccccc2cc1-c1nc(-c2ccccc2)no1,?,–,13µM,–,–
SMILES,p53 reactivation,LDHA block,BRCA1 expr up,RGS4 inhibitor,PTHR1 ag
Oc1cccc(C2c3[nH]c4ccccc4c3CCN2Cc2ccoc2)c1 (configuration not stated),–,-121.5,–,–,–
COc1ccc(NC(=O)CC2CC3CCC2C3)cn1 (configuration not stated),–,–,13µM,–,–
CC(=O)c1oc2ccccc2c1N,–,–,–,–,–
C/C(=N\Nc1nccnc1Cl)c1ccc(O)cc1,–,–,–,–,–
O=C(OCC(=O)N1CCOCC1)c1ccc2ccccc2c1O,?,–,3.2µM,–,–
O=C(COc1ccc2ccccc2c1)N1CCN(c2ccccc2)CC1,–,–,–,–,–
Cc1oc2cc3c(C(=O)N4CCCCC4)c(C)oc3cc2c1C(=O)N1CCCCC1,–,–,3.2µM,–,–
O=C(N/N=C/c1ccc(OCc2ccccc2)cc1)c1cc[n+](Cc2ccccc2)cc1,?,–,3.5µM,–,–
O=C(COC(=O)c1ccc2c(c1)-c1ccccc1C2=O)c1cccc([N+](=O)[O-])c1,·,–,·,·,·
c1ccc(OCc2nc(-c3cccs3)no2)cc1,?,–,11µM,–,–
O=C(NCCc1ccccn1)c1cc2ccccc2o1,?,–,10µM,–,–
Cc1ccc(S(=O)Cc2nc(-c3ccc(C(=O)NCc4cccnc4)cc3)oc2C)cc1 (configuration not stated),·,–,·,·,·
CNS(=O)(=O)c1cc(-c2n[nH]c(=O)c3ccccc23)ccc1C,·,–,·,·,·
COc1ccc(-c2nc(SCc3ccccc3)n(C(=O)c3ccco3)n2)cc1,–,–,?,–,–
Cc1ccc(-n2ncc(C#N)c2N)cc1,–,–,–,–,–
O=C(CCc1nc2ccccc2s1)NC1CCCC(C(F)(F)F)C1 (configuration not stated),·,–,·,·,·
Brc1ccc(-c2noc(C34CC5CC(CC(C5)C3)C4)n2)cc1,·,–,·,·,·
CC(C)(C)CC(=O)Nc1cccc(-c2cn3cccnc3n2)c1,–,–,8.9µM,–,–
CCC(C)(C)c1cc(O)c(C(C)(C)CC)cc1O,·,–,·,·,·
CC(C)Oc1ccc(C(CC(=O)O)NC(=O)c2ccc(C(C)(C)C)cc2)cc1 (configuration not stated),·,–,·,·,·
O=C(COc1ccccc1)c1ccccc1,·,–,?,–,–
COc1ccccc1CC(=O)c1ccc(OCc2ccccc2)cc1,?,–,8.9µM,–,–
COc1ccc(C(CC(=O)c2ccccc2)S(=O)(=O)c2ccc(C)cc2)cc1 (configuration not stated),–,–,10µM,–,–
COc1cccc(Nc2nc3ccc(OC)cc3s2)c1,?,–,4.5µM,–,–
Cn1c(-c2ccccc2)csc1=N,·,-49,·,·,·
SMILES,p53 reactivation,LDHA block,BRCA1 expr up,RGS4 inhibitor,PTHR1 ag
COc1ccc(OCCNC(=O)c2ccc3c(c2)NC(=O)CS3)cc1,·,–,·,·,·
COc1ccc(OCCN(C)CC(=O)Nc2ccccc2SC)cc1,–,–,–,–,–
CCSc1nc2ccccc2n1CCOc1ccccc1,–,–,14µM,–,–
CC(O)(c1ccccc1)c1nc(-c2cccc(C(=O)O)c2)cs1 (configuration not stated),·,–,10µM,·,–
O=C(O)Cc1cccc2cccnc12,·,–,·,·,·
O=C(COc1ccccc1[N+](=O)[O-])Nc1ccc2c(c1)OCO2,–,–,10µM,–,–
O=C(CNC(=O)c1ccco1)Nc1ccc(Cl)cc1,?,–,13µM,–,–
Cc1cc(C(=O)O/N=C(\N)c2ccc(C(C)(C)C)cc2)no1,–,–,2.5µM,–,–
O=C(Nc1ccc(-c2nc3cccnc3s2)cc1)c1ccc(Cl)nc1,–,–,1.8µM,–,–
COc1cc(OC)cc(C(=O)Nc2nnc(NC(=S)Nc3ccccc3)s2)c1,–,–,–,–,–
Cc1cc(C(=O)NNC(=S)NC(=O)c2ccccc2)cs1,·,–,·,·,·
COC(=O)c1ccc(OCC(=O)c2ccccc2)cc1,?,–,11µM,–,–
O=C(c1cc(-c2csc(-c3ccccc3)n2)c[nH]1)N1CCCC1,·,–,·,·,·

# Source: PubChem BioAssay (National Center for Advancing Translational Sciences (NCATS))
